Assay outcomes (PubChem BioAssay)
A selection: hits, their analogues and other compounds. The true share with any hit is near 2.5%.
MEKK2wt PB1 HTS – raises or lowers MEK5 binding to wildtype human MEKK2 PB1 domain | Q9Y2U5 | binding response (% of control), % at 10 µM | actives 1.1% (n = 290,000) | bead flow cytometry, Alexa488-MEK5 binding to MEKK2 WT; actives lie on both sides; in the data active = binding response below about 67% or above about 130%
MEKK3 PB1 HTS – raises or lowers MEK5 binding to the human MEKK3 PB1 domain. Q99759. bead-based flow cytometry, Alexa488-MEK5 binding to MEKK3; actives lie on both sides; 0 = blocked by unlabeled MEK5, 100 = vehicle. binding response (% of control), % at 10 µM. actives 1.4% (n = 290,000);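 active = binding response more than 3 SD above or below the average of its plate-row segment, actives on both sides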;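 note: Alexa488 bead fluorescence after subtracting the streptavidin-only scavenger bead signal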
MEKK2 mut-MEK5 – signal of MEK5 binding to mutant human MEKK2 PB1 domain | bead flow cytometry, Alexa488-MEK5 binding to MEKK2 mutant | percent response, % at 10 µM | actives 0.35% (n = 290,000); in the data active = percent response above about 24%, passing the limit was not always enough
GRK2 inh – human GRK2 inhibition via aptamer displacement; P25098; bead flow cytometry, FAM-aptamer displacement from GRK2; inhibition of aptamer binding, % at 10 µM; actives 0.59% (n = 330,000); AID 488847;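 active = inhibition of aptamer binding above 40%, roughly 3 SD of noise, on plates passing a quality check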;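 note: median bead fluorescence of bound FAM aptamer so fluorescent compounds give negative values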
Target sequence (P25098 whole entry, looked up): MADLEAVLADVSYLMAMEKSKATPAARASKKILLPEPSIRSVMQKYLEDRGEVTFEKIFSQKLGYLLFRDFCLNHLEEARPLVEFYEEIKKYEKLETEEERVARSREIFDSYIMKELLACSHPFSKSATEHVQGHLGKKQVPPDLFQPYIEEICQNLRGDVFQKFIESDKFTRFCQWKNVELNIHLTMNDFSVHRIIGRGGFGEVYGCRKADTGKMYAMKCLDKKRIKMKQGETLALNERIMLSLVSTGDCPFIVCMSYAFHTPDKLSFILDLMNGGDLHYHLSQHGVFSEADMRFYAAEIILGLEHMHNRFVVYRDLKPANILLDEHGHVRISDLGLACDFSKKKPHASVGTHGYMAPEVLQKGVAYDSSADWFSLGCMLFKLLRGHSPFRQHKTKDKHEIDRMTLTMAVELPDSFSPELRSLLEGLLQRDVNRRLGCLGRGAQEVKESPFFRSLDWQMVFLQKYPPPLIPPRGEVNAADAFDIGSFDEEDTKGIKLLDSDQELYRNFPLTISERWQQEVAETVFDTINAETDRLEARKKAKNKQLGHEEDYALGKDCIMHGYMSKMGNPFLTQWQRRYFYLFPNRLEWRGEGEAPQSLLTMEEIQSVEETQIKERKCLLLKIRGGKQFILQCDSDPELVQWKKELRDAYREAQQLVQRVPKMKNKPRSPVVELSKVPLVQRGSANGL
MEKK2wt confirm – raises or lowers MEK5 binding to wildtype human MEKK2, retest | shares compounds with MEKK3 PB1 HTS | bead flow cytometry, Alexa488-MEK5 binding to MEKK2 WT; actives lie on both sides | binding response (% of control), % at 10 µM | actives 2.4% (n = 5,900); in the data active = binding response below about 16% or above about 210%; inactive = in between
MEKK2mut confirm – signal of MEK5 binding to mutant human MEKK2, retest; shares compounds with MEKK3 PB1 HTS; bead flow cytometry, Alexa488-MEK5 binding to MEKK2 mutant; percent response, % at 10 µM; actives 2% (n = 5,900); AID 1893; in the data active = percent response mostly above about 71%, no sharp cut-off; inactive = mostly below about 38%;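 note: higher means compound restores mutant binding toward wildtype level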
MEKK3-MEK5 inh – MEKK3-MEK5 PB1 inhibition, single concentration confirmation; shares compounds with MEKK3 PB1 HTS; bead flow cytometry, Alexa488-MEK5 binding to MEKK3; stronger effect = lower value; binding response (% of control), % at 10 µM; actives 1.8% (n = 5,900); AID 1894;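 active = binding response below 72% of control, or above a set upper limit, though filed actives all read lower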;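 note: 100% = DMSO only wells and 0% = binding blocked by excess unlabeled MEK5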
Starred values were filed as active, the others as inactive; · = no result given; [ ] = remark or other dose.

SMILES	MEKK2wt PB1 HTS	MEKK3 PB1 HTS	MEKK2 mut-MEK5	GRK2 inh	MEKK2wt confirm	MEKK2mut confirm	MEKK3-MEK5 inh
C=CCNC(=O)/C=C/c1c(F)cccc1Cl	109.0	184.0*	1.0	5.0	100.0	-1.0	105.0
CCOC(=O)CC(=O)CSc1nccc(-c2cccnc2)n1	54.0	43.0*[inhibitor]	-23.0	4.0	95.0	-8.0	97.0
CCN(CC)CC(=O)N1c2ccccc2Sc2ccccc21	103.0	103.0	3.0	6.0	·	·	·
CC(NCCC(c1ccccc1)c1ccccc1)c1ccccc1 (stereo not drawn)	145.0*	99.0	12.0	2.0	130.0	13.0	104.0
CCOC(=O)c1cccc(NC(=O)CCS(=O)(=O)c2cccc3nsnc23)c1	·	·	·	3.0	·	·	·
CCCNC(=O)Cn1c(=O)oc2cc(S(=O)(=O)N3CC(C)CC(C)C3)ccc21 (stereo not drawn)	97.0	98.0	-2.0	0.0	·	·	·
O=C(CN1C2=NCCN2c2ccccc21)c1ccc(Br)s1	105.0	142.0*	0.0	0.0	99.0	0.0	95.0
COC(=O)c1ccc2c(=O)n(-c3ccccc3)c(SCN3C(=O)c4ccccc4C3=O)nc2c1	98.0	74.0*[inhibitor]	1.0	0.0	104.0	4.0	105.0
Cc1ccc(NC(=O)COc2ccccc2C(=O)Nc2ccccc2)cc1Cl	146.0*	103.0	68.0*	0.0	138.0	12.0	106.0
CN(Cc1ccccc1)S(=O)(=O)c1ccc(OCC(=O)N2CCOCC2)cc1	102.0	100.0	-1.0	2.0	·	·	·
Cc1ccc(Oc2cc(NC(=O)CCCn3nc([N+](=O)[O-])cc3C)cc([N+](=O)[O-])c2)cc1	125.0	103.0	2.0	0.0	·	·	·
CCN1CCC(C(N)=O)CC1	0.0*[inhibitor]	0.0*[inhibitor]	-35.0	0.0	100.0	5.0	105.0
CN(C(=O)CSc1nnc(-c2ccccc2)c(-c2ccccc2)n1)C1CCS(=O)(=O)C1 (stereo not drawn)	112.0	137.0*	1.0	4.0	103.0	1.0	101.0
CC(C)N(C(=O)[C@H]1C[C@H](CC(=O)NC(C)(C)C)C(=O)N2CCc3c([nH]c4cc(-c5ccco5)ccc34)[C@]12C)C(C)C	·	·	·	2.0	·	·	·
CCS(=O)(=O)c1ccc(O)c(NC(=O)COc2ccccc2)c1	·	·	·	0.0	·	·	·
COc1cc([C@@H]2CC=C(C(=O)O)[C@H](c3ccc(Cl)cc3)N2S(=O)(=O)c2ccc(C)cc2)cc(OC)c1OC	·	·	·	1.0	·	·	·
Cc1cc(C)c(S(=O)(=O)N2CCOCC2)cc1NS(=O)(=O)c1cc(OCC(N)=O)c(C)cc1Cl	108.0	109.0	9.0	1.0	·	·	·
COc1cccc(CC2(CO)CCCN(Cc3ccc(C)s3)C2)c1 (stereo not drawn)	109.0	104.0	1.0	0.0	·	·	·
COc1ccc(C[C@H]2CN3C(=NC[C@@H]3Cc3ccc(O)cc3)N2C[C@H](C)NC(=O)CCC2CCCCC2)cc1	141.0*	115.0	17.0	0.0	131.0	12.0	89.0
OCc1nc2ccccc2n1CC(O)Cn1ccc2ccccc21 (stereo not drawn)	110.0	102.0	16.0	0.0	·	·	·
CCN(CCNC(=O)C1CCN(Cc2nc(-c3ccc(Cl)cc3)oc2C)CC1)c1ccccc1	163.0*	107.0	15.0	0.0	151.0	33.0	110.0
COc1cc(/C=N/NC(=O)C(=O)NCC2CCCO2)ccc1O (stereo not drawn)	117.0	162.0*	3.0	0.0	103.0	0.0	103.0
COc1ccccc1-c1nnc(SCC(=O)O)n1-c1ccccc1	116.0	135.0*	1.0	0.0	101.0	11.0	105.0
COc1ccc(-c2nc(-c3ccccc3)nc(N3CCN(C)CC3)c2C#N)cc1	152.0*	105.0	6.0	15.0	154.0	28.0	107.0
COc1ccc(CCNc2cc(C)nc3c(-c4ccc(Cl)cc4)cnn23)cc1OC	109.0	136.0*	0.0	6.0	101.0	-2.0	104.0
SMILES	MEKK2wt PB1 HTS	MEKK3 PB1 HTS	MEKK2 mut-MEK5	GRK2 inh	MEKK2wt confirm	MEKK2mut confirm	MEKK3-MEK5 inh
Cc1c(C)n(C)c2ccc(C(=O)NCCc3ccco3)cc12	96.0	99.0	-1.0	5.0	·	·	·
COc1cc(C(=S)N2CCCCC2)ccc1OCC(=O)N1CCCC1	118.0	124.0*	5.0	2.0	99.0	-2.0	104.0
O=C(O)CN1C(=O)C2C3CC(C2C1=O)C1C(c2ccc(Cl)cc2)c2sc(=O)[nH]c2SC31 (stereo not drawn)	71.0	76.0	-14.0	0.0	·	·	·
Cc1ccc(C)c(CN2CCC(CNC(=O)Nc3ccc(Cl)cc3)CC2)c1	139.0	105.0	16.0	0.0	·	·	·
COc1ccc(CCNC(=O)c2cc(=O)[nH]c3ccccc23)cc1	94.0	96.0	0.0	2.0	·	·	·
Cc1ccc2c(c1)NC(=O)C(CC(=O)O)O2 (stereo not drawn)	100.0	94.0	-4.0	2.0	·	·	·
Cc1cc(C(=O)Nc2ccc(Cl)cc2)on1	109.0	104.0	-1.0	2.0	·	·	·
CCOc1cc(/C=N/N=C(N)N)ccc1OCc1ccc(Cl)cc1	149.0*	104.0	6.0	0.0	202.0	63.0	109.0
COc1cc(/C=N/n2cnnc2)ccc1OC(=O)c1ccncc1	70.0	56.0*[inhibitor]	-9.0	0.0	97.0	-5.0	98.0
CC(C)(C)c1cc(C(=O)N/N=C/c2ccccc2O)n(-c2ccccc2)n1	98.0	105.0	0.0	99.0*	·	·	·
COc1ccc(C(=O)N/N=c2\oc3ccccc3cc2C(=O)NCc2ccccc2)cc1	92.0	94.0	-2.0	1.0	·	·	·
Cc1ccc(Nc2nc(NCCO)c3ccccc3n2)cc1C	160.0*	108.0	14.0	0.0	142.0	33.0	104.0
CCCc1cnc(NCCNCC(O)COc2ccc(Cl)c(Cl)c2)nc1 (stereo not drawn)	144.0*	106.0	31.0	0.0	109.0	1.0	102.0
O=C(CCCN1C(=O)/C(=C\c2cccs2)SC1=S)NNC(=O)c1ccncc1	89.0	95.0	-11.0	0.0	·	·	·
Cc1cc2nncn2c2ccccc12	84.0	78.0*[inhibitor]	-6.0	3.0	104.0	3.0	102.0
C=CCn1c(SCC(C)=O)nc2sc3c(c2c1=O)CCC3	108.0	109.0	8.0	1.0	·	·	·
Cc1ccc(C)n1-n1cnc2scc(-c3cccs3)c2c1=O	95.0	100.0	-1.0	0.0	·	·	·
CC1=N/C(=C\c2ccc([N+](=O)[O-])cc2)C(=O)N1c1ccc(Br)c(C)c1	-2.0*	82.0*[inhibitor]	-8.0	2.0	92.0	-5.0	101.0
O=C(Nc1ccc2nc3n(c(=O)c2c1)CCCC3)c1cccc([N+](=O)[O-])c1	112.0	139.0*	2.0	1.0	101.0	-5.0	99.0
COc1ccccc1C(=O)NCCNC(=O)c1ccc(C)nc1	97.0	103.0	5.0	2.0	·	·	·
Cc1ccc(-n2cc3c(-c4cccc(Br)c4)nnc(C)c3n2)cc1	94.0	103.0	-4.0	0.0	·	·	·
